The full ranking holds about 68,000 sequences; the median of “fluorescence intensity (a.u.)” is about 9,100, and the highest 2% start at about 16,000. The sample holds the highest values, similar sequences and a random draw of the others, so the mix is not that of the screen.

We go through 46 sequences from article PMC7819943, “Rice protein-binding microarrays: a tool to detect cis-acting elements near promoter regions in rice”.

OsWRKY34, sequence (Q0JBA9 entry or part of it): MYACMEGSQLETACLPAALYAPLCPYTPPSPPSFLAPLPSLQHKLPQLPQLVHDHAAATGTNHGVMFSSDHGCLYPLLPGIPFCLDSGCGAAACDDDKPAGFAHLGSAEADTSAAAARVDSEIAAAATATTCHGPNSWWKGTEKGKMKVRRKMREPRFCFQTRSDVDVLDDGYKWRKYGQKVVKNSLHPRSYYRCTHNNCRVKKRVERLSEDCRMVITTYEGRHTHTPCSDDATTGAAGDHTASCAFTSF

For this assay, the target named is OsWRKY34 (Oryza sativa, UniProt Q0JBA9 1-250). The experiment in a line: protein-binding microarray (RPBM); PBS, 2% BSA, 51.3 ng/ul salmon testes DNA, 50 uM zinc acetate, 200 nM TF, 25 C, 1 h; high values mean tight binding. Particulars: protein: recombinant; tags: N-terminal polyhistidine and DsRed monomer fusion (pET32a); label: CyDye5-dUTP incorporated in the synthesized complementary strand; 3' TTTTT single-stranded linker to array surface; dsDNA, one strand shown. Put shortly:
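Ni–NTA purification followed expression in E. coli BL21-CodonPlus of transcription factors fused N-terminally to a polyhistidine tag and DsRed. At 200 nM in PBS with 2% BSA, salmon testes DNA and 50 µM zinc acetate, the protein was incubated for 1 h at 25 °C with a custom Agilent array that had been primer-extended with Cy5-dUTP and blocked with 2% BSA. After washing, the array was read on an Axon 4000B scanner. The binding signal is per-feature fluorescence intensity in arbitrary units.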
“TGCAGTGGCTCCGTCGCTCAGTGAACATCCAGTCCCATTTCGGAGTCACCTAGTGCAG”: the binding signal is 9900 fluorescence intensity (a.u.).
The figure for “CGCCTCTTTTCGTTTCGTTTCGCCGCCCGCTTCCGCCGCGCGGAGTCACCTAGTGCAG” is 23300 fluorescence intensity (a.u.); for “TTTTCTCTGTTTACTTTTTTTTTATTATTTTTTTGCGCCGCGGAGTCACCTAGTGCAG” it is 8240 fluorescence intensity (a.u.); for “TCCTTTTCTTTTCTTTTATTTTTTTTTGTTTTTTCCCGTTCGGAGTCACCTAGTGCAG” it is 8300 fluorescence intensity (a.u.).
The figure for “GCCGGCCTGGGAGGCCGAAGGTTGGGGATGACAGGTGGGGCGGAGTCACCTAGTGCAG” is 8920 fluorescence intensity (a.u.).
The figure for “CGGCGGAGGGAGGATCGGGGTGGGTGGCGCAGCGGCGACGCGGAGTCACCTAGTGCAG” is 11200 fluorescence intensity (a.u.); for “ATACACATGCACATTTAGTTCCTCCCGGTAAGTTCGTCGTCGGAGTCACCTAGTGCAG” it is 8260 fluorescence intensity (a.u.); for “GGCACCGGCGGAGGGGCGCGGGAGGGGAGGCGGCGGCGAGCGGAGTCACCTAGTGCAG” it is 15600 fluorescence intensity (a.u.).
As for “CGGCTAGGGACGGGGACGACGCCGGAGTGGGTGGGGAAGGCGGAGTCACCTAGTGCAG”, the binding signal was 8680 fluorescence intensity (a.u.).
As for “TCTCCTCACCGGCCCCTCTTCCCCTTCGATTCTGGCGGCTCGGAGTCACCTAGTGCAG”, the binding signal is 8880 fluorescence intensity (a.u.).
The figure for “ATTGAGCGATTTTCGGTATTTCACGATGGGTTATATTTTACGGAGTCACCTAGTGCAG” is 8720 fluorescence intensity (a.u.); for “AATCTGTGGGCAGGGGCGGCGACGTCGGCGGGCGAGGGCTCGGAGTCACCTAGTGCAG” it is 8660 fluorescence intensity (a.u.).
Take “CCTTTTCAAGTATTATTGCTGTTTGATTCATCTCTCTTTGCGGAGTCACCTAGTGCAG”: the binding signal is 9510 fluorescence intensity (a.u.).
The figure for “ACATTGGGTTGGAGTGGATTATTTTTTTCCTTTGTTTTCCCGGAGTCACCTAGTGCAG” is 14200 fluorescence intensity (a.u.); for “TTTCTTGATTTGGTTGGGATTGGTTGTTCTTGGGCTTATCCGGAGTCACCTAGTGCAG” it is 18900 fluorescence intensity (a.u.).
The figure for “ATCAAGCCGAATAGTGCTGACATCTTCATTCTGGTTTTTTCGGAGTCACCTAGTGCAG” is 9510 fluorescence intensity (a.u.); for “CGGGCGGGTCAAGGTCTCCTCCTCTCTCGTCGGCGACCTCCGGAGTCACCTAGTGCAG” it is 10900 fluorescence intensity (a.u.); for “CCCCATCAACCTCCTCTTCTTCTTCGCCTCGTCTCGTCTTCGGAGTCACCTAGTGCAG” it is 9670 fluorescence intensity (a.u.).
As for “CCATTTGTCCACCACCACCTCCACCACCTGACACGTCGTCCGGAGTCACCTAGTGCAG”, the binding signal is 8050 fluorescence intensity (a.u.).
For “CCAGACAGCTTCAGTTTGCAACGTACCCAAGTAAGAAACACGGAGTCACCTAGTGCAG”, the binding signal was 9150 fluorescence intensity (a.u.).
Regarding “CGCCGTTGACTTTTTTAAAAATGTTTGACCGTTCCTCTTACGGAGTCACCTAGTGCAG”, the binding signal is 20900 fluorescence intensity (a.u.).
For “TAGGCTGATGGGTCTTCATGCTTCGGTTCATCTTCGTCTCCGGAGTCACCTAGTGCAG” the value was 10200 fluorescence intensity (a.u.); for “GTGGAGCTATACCTTCTACTCTCAGCAATTGTCCTTTAGACGGAGTCACCTAGTGCAG”, 9460 fluorescence intensity (a.u.).
For “GAACTGCTCCCTCCATCCATAAATATTTGACGCCGTTGACCGGAGTCACCTAGTGCAG” the value was 11900 fluorescence intensity (a.u.); for “AATGTTAACGGTGCATGTGGTTGGTTGATTTGATTAGTGACGGAGTCACCTAGTGCAG”, 15300 fluorescence intensity (a.u.).
For “CCACACCACCGTCCCCTCGCTGCCTGCCTCCACCTCACCTCGGAGTCACCTAGTGCAG” the value was 8950 fluorescence intensity (a.u.); for “AATGTTTGACGCCGTTGACTTTTTAGCACATGTTGACCGTCGGAGTCACCTAGTGCAG”, 42200 fluorescence intensity (a.u.).
Turning to “TGCTGACTTGGCGTTGACCTGTGAAATTCTCTCGCTTCACCGGAGTCACCTAGTGCAG”, the binding signal was 11500 fluorescence intensity (a.u.).
On to “TGGCCGGGAGGGTTGGCCCTTGTGGTTTCGGGGTTTGGTTCGGAGTCACCTAGTGCAG”, for which the binding signal is 15900 fluorescence intensity (a.u.).
For “TTGACTTTTTCTCACATGTTTGACCATTCGTCTTATTCAACGGAGTCACCTAGTGCAG” the value was 15400 fluorescence intensity (a.u.); for “ACGCCGTTGACTTTTTAAGCAACATTTGACCATTCGTTTTCGGAGTCACCTAGTGCAG”, 30000 fluorescence intensity (a.u.).
For “CAATTATCCTCTGTGCTGTTTGACATTTTCTTGGTTAGTGCGGAGTCACCTAGTGCAG” the value was 12000 fluorescence intensity (a.u.); for “TTCTACTTCTACACCTCGCAATGAAAAAAACAAATTTGACCGGAGTCACCTAGTGCAG”, 8060 fluorescence intensity (a.u.).
The figure for “GACTATGCGCGCTATATAAAGGATCACATTATCTCATACTCGGAGTCACCTAGTGCAG” is 8930 fluorescence intensity (a.u.); for “CTCTCTCCGTATTATAATGTATGATGCCGTTGACTTTTTGCGGAGTCACCTAGTGCAG” it is 35200 fluorescence intensity (a.u.).
With “CCCCAAAATTTTTCACCATGTCACATCAAACGTTTGAACACGGAGTCACCTAGTGCAG”, the binding signal is 8490 fluorescence intensity (a.u.).
For “CTCGTTTACCTTACTCTCGCTTAGTTCGTTGAGGCATTTCCGGAGTCACCTAGTGCAG” the value was 14900 fluorescence intensity (a.u.).
For “TGGGGATGTGTTGTGGTGAGCTGGAAAGTGCAAACTGGTTCGGAGTCACCTAGTGCAG” the value was 9630 fluorescence intensity (a.u.).
As to “GAGCGGGGCGGGGCTGCATTTGGCGTCGCGATGGACCTCACGGAGTCACCTAGTGCAG”, the binding signal is 12600 fluorescence intensity (a.u.).
Regarding “GCGCCCTCCGACTCCGACGGCTTCTTGTTCTCGTTGACGCCGGAGTCACCTAGTGCAG”, the binding signal is 8950 fluorescence intensity (a.u.).
For “AAACCAACCCCACCCAACCCACGCGAGAACCGTGGACCACCGGAGTCACCTAGTGCAG” the value was 9500 fluorescence intensity (a.u.); for “GTGTGTTTTTCTGCCATTTTTCGCCTTAGGTCTTCGCAATCGGAGTCACCTAGTGCAG”, 12300 fluorescence intensity (a.u.).
For the sequence “TCGGCTTGGTGGGGCTGGAGAACGTCTTTTCTCAATTGTGCGGAGTCACCTAGTGCAG”, the binding signal was 22000 fluorescence intensity (a.u.).
For “TGCGTTGACTTTATCTTCAAATTAATTATGTGCTAATAGGCGGAGTCACCTAGTGCAG” the value was 22300 fluorescence intensity (a.u.); for “TTAGGATACATGGGAATTTTAGTGGGGATAGGATGGGGAACGGAGTCACCTAGTGCAG”, 8520 fluorescence intensity (a.u.).
The figure for “CTCGTCGTCTCCTCCGCTCCTTGCGCCATCTCGCGGCTGACGGAGTCACCTAGTGCAG” is 11500 fluorescence intensity (a.u.).
